In the library only some 0.93% were active in any assay of this set; here they are far more common.
TAR Tat displ: HIV-1 TAR-Tat binding disruption. HIV-1 TAR RNA, Tat peptide displacement FRET; stronger effect = higher value. z-score (concentration not given with the values). 100,000 compounds, 0.6% hits; active means z-score of 3 or more in at least 2 runs
CDC25B-CDK2 inh: human CDC25B-CDK2/CyclinA binding inhibition | HTRF CDC25B-CDK2/CyclinA binding, anti-His/anti-Flag; stronger effect = higher value | 94,000 compounds, 0.72% hits | AID 1259370 | z-score (concentration not given with the values); in the data active means z-score above about 3.2
* marks the source's active call; other numbers are inactive results; nt = no result shown.

SMILES	TAR Tat displ	CDC25B-CDK2 inh
CCOc1ccc2ncc(S(=O)(=O)c3ccc(C)cc3)c(N3CCCC3)c2c1	0.15	5.2*
Cc1nc(CNC(=O)[C@H]2CSCN2C(=O)Nc2cccc(Br)c2)cs1	1.37	nt
Cc1cc2c3c(c1)C1C=CCC1C(C(=O)O)N3CC1CC=CC21 (configuration not stated)	nt	-1.16
O=C1c2cc([N+](=O)[O-])ccc2-c2ccc([N+](=O)[O-])cc21	nt	0.65
O=S(=O)(Nc1ccc(Oc2ccc(F)cc2)cc1)c1ccc(Cl)cc1	nt	12.5*
CSc1nsc(SC)c1NC(=O)Nc1ccc(Cl)cc1	nt	-2.44
CC(=O)N1CCc2c(sc(NC(=O)CS(=O)(=O)c3ccc(Cl)cc3)c2C#N)C1	0.59	nt
O=C(Nc1cccc2nsnc12)c1cccc(-n2cnnc2)n1	13.9*	nt
COc1cccc(CC2C(=O)Nc3ccccc32)c1 (configuration not stated)	-0.79	-0.8
CCN(CC)CCNC(=O)c1ccc2c(=O)[nH]c3c(C(=O)NC(C)C)sc(=S)n3c2c1	6.41*	nt
O=S1(=O)C[C@H](NCc2ccccc2)[C@@H](S(=O)(=O)c2ccccc2)C1	-1.19	-1.39
COc1ccccc1C1NC(=O)c2c(sc3c2CCN(C)C3)N1 (configuration not stated)	-3.12	4.5*
CC(C)(C)N[C@H]1CS(=O)(=O)C[C@@H]1S(=O)(=O)c1ccccc1	18.9*	-0.12
O=C1c2cccc3c(SCCO)ccc(c23)C(=O)N1CCc1ccccn1	nt	7.8*
CCOC(=O)c1cc(-c2ccccc2)sc1NC(=O)CSc1nc2ccccc2s1	nt	-0.35
Cc1nc2ccc(-c3nc4ccc(N)cc4[nH]3)cc2[nH]1	nt	4.99*
Cc1sc2ncn(CC(=O)N(C)C3CCCCC3)c(=O)c2c1S(=O)(=O)N1CCN(C)CC1	-0.17	14.6*
CC(=O)Nc1c(N2CCCC2)ccc2nsnc12	-0.57	nt
Cc1ccc(C2CC(=O)N3CN(C)CSC3=C2C#N)cc1 (configuration not stated)	0.37	0.82
Cc1cc(-c2ccc(=O)[nH]n2)cc(S(=O)(=O)NC2CCCCC2)c1C	2.44	nt
Cc1ccc(-c2cnnc(-n3nc(C)c4c3NC(=O)CC4c3ccc(F)cc3F)n2)cc1 (configuration not stated)	0.43	-1.58
COc1ccc(Nc2ncnc3sc(C(=O)O)c(C)c23)c(OC)c1	2.33	nt
Cc1c(C(=O)Nc2ccc(F)cc2)sc2nc[nH]c(=O)c12	1.57	nt
O=C1c2ccccc2-c2onc3c(N4CCCCC4)cc(NCCO)c1c23	22.9*	11.7
Cc1ccc(C(=O)OCc2cc(=O)n3cc(C)sc3n2)cc1	1.24	nt
SMILES	TAR Tat displ	CDC25B-CDK2 inh
O=C1c2cnccc2CN1c1ccc2c(c1)OCCO2	1.21	nt
Nc1ccc2nc(/C=C/c3ccccc3)[nH]c2c1	-1.33	-2.81
N#CCC(=O)NCc1ccco1	nt	-1.52
Nc1ccccc1SC/C=C/CSc1ccccc1N	nt	14.9*
CN1CCN(c2cc(NCCO)c3c4c(onc24)-c2ccccc2C3=O)CC1	8.99*	0.56
COc1cc2c(NC3CCN(C)CC3)nc(N3CCCN(C)CC3)nc2cc1OCCCN(C)C	12.4*	nt
COc1ccccc1-n1cnc2cc(NCc3ccco3)ccc21	-0.57	6.19
COc1ccc(-c2c3c(=O)n(C)c(=O)n(C)c3c3n2-c2ccccc2NC3c2cc(O)ccc2O)cc1 (configuration not stated)	21.5*	-1.76
Fc1ccc(-c2noc3ncnc(Nc4cccc(Cl)c4)c23)cc1	-0.52	nt
Cc1nc2ccccn2c(=O)c1Cc1nnc(SCC(=O)Nc2ccc(Cl)cc2)n1C	-0.6	-0.52
COc1ccc(C2CC(c3c(O)n(C)c(=O)n(C)c3=O)=Nc3ccccc3S2)cc1OC (configuration not stated)	2.33	19.9*
CCN1CCN(c2csc3ccc(OC)cc3c2=O)CC1	0.14	nt
CC(=O)NCCNC(=O)c1ccc2c(=O)[nH]c3c(C(=O)NC4CCCC4)sc(=S)n3c2c1	16.4	nt
O=C(Cc1scnc1-c1cccs1)N1CCN(c2ccc(F)cc2)CC1	-0.79	-0.07
CCOc1cc(CNc2ccc3[nH]c(=O)[nH]c3c2)cc(Br)c1OCC	0.85	-1.67
O=C(CSc1nc(-c2cccs2)nc2cc(=O)[nH]n12)Nc1ccccc1	0.68	nt
O=C(Cn1ncc2c1-c1ccccc1OC2)N1CCCC1	nt	-1.09
CC(Sc1c2c(nc3ccc(Cl)cc13)CCCC2)C(=O)NCc1ccco1 (configuration not stated)	-0.71	1.88
CCCCNC(=O)c1cnc(N2CCOCC2)nc1C	1.92	nt
Cc1c(N)ccc2[nH]c(-c3ccc(N)cc3)nc12	2.37	-3.1
CCOC(=O)N/N=C(\C)C12CC3CC(CC(C3)C1)C2	nt	-0.65
CC1CCCC(NC(=O)c2cc(S(=O)(=O)N3CCOCC3)cn2C)C1C (configuration not stated)	1.46	nt
Fc1ccc(NC(=S)Nc2cccc3c(NC(=S)Nc4ccc(F)cc4)cccc23)cc1	nt	17.6*
CCc1ccc(NC(=O)CSc2nc(-c3ccc4c(c3)OCO4)nc3cc(=O)[nH]n23)cc1	7.38	nt
Nc1ccc2nc(SCC(=O)c3ccc(Br)cc3)sc2c1	-1.35	-4.38
SMILES	TAR Tat displ	CDC25B-CDK2 inh
COc1ccc(OC)c2c(C)cc(N3CCN(S(=O)(=O)c4ccc(C)cc4)CC3)nc12	7.84*	-0.03
COc1ccc2c(c1)CCc1c-2n[nH]c1C(=O)NCCc1cnc[nH]1	2.06	nt
CCn1nc(C)c(CNC(=O)Nc2cccc(SC)c2)c1C	0.29	nt
Cc1cc2c3c([nH]c2cc1S(=O)(=O)Nc1ccc(F)c(Cl)c1)CCCC3=O	0.14	nt
Cc1c(C(=O)O)sc2ncnc(NC3CCCC3)c12	0.65	nt
NC(=S)c1ccc2c(c1)OCCO2	nt	-0.82
CN(C)c1ccc(Nc2cc(N3CCOCC3)c3noc4c3c2C(=O)c2ccccc2-4)cc1	-4.36	-0.37
COc1cc(OC)cc(C(=O)Nc2nc3c(s2)CCc2ccccc2-3)c1	nt	-2.35
Cc1c(C(=O)O)sc2ncnc(Nc3ccccc3F)c12	21.4*	nt
CCOCCCNc1cc(N2CCN(C3CCCCC3)CC2)c2noc3c2c1C(=O)c1ccccc1-3	1.53	-1.83
COc1cc(C2Nc3cccc4cccc(c34)N2)cc(OC)c1OC	nt	-1.38
CC1=NN(c2nc(-c3ccc(Br)cc3)cs2)C(=O)/C1=C\c1ccc2c(c1)OCO2	nt	20.9*
COc1ccc2[nH]cc(S(=O)(=O)c3cc(F)cc(F)c3)c(=O)c2c1	1.58	-1.26
Cc1cc(C(=O)C(=O)Nc2nncs2)c(C)n1-c1ccccc1	6.91	-2.44
O=c1cc(-c2cccnc2)nc2cc(-c3ccco3)[nH]n12	nt	19*
CN(Cc1ccccc1)C(=O)CSc1nc(-c2ccccc2)nc2cc(=O)[nH]n12	10.3*	nt
COC(=O)c1ccc(N2CSC3=C(C#N)C(c4ccc(C)cc4)CC(=O)N3C2)cc1 (configuration not stated)	1.34	15.6*
N#CC1=C2N=C(N)c3ccccc3N2C2=C(C(=O)CCC2)C1c1c(F)cccc1Cl (configuration not stated)	-6.63	9.3*
CCC(=O)OCc1cc(=O)n2nc(-c3cccs3)sc2n1	19*	nt
CC(C)N1CCn2c(nc3cc(NC(=O)c4ccco4)ccc32)C1	18.7*	10.3*
